Records with an inconclusive call do not appear. Calls of active or inactive are those of the source. The call rests on the fitted dose curve; in most records, active means well fitted cell-killing curve with a large enough effect; inconclusive means small, poorly fitted or top-dose-only effect, or effect the other way; inactive means no such curve, though single readings can be large or run the other way. Starred links: 1 amine or outer side, 2 acyl side, 3 side chain; linkers in the order of their positions; H or OH if unused. Positions of bridges follow the written chain, without caps; N, C: chain ends. Non-standard residues stand in square brackets, D forms with d. Residues, ends and D or L forms follow the SMILES beside them. Chains are numbered I, II in the order given. *: point of attachment. Actinocin(9to1) = Cc1c2oc3c(C)ccc(C(=O)[*:1])c3nc-2c(C(=O)[*:2])c(N)c1=O; NMeV = CN[CH](C(=O)O)C(C)C; Nva = CCC[C@H](N)C(=O)O; Cbz = O=C(OCc1ccccc1)*; Sar = CNCC(=O)O
Assay: Quantitative High-Throughput drug screen in 47 multiple myeloma cell lines against the NCATS MIPE library collection: KMS11_JCRBsus cell viability assay (AID 1919873); further: nearly all actives have a fitted effect of over 50% in size
Conditions: KMS11 myeloma viability, CellTiter-Glo ATP luminescence, 48 h; series mostly up to 45.8 µM; viability (% of control): at the top concentration
Text: PI: Beverly A. Mock Ph.D.
Laboratory of Cancer Biology and Genetics,
Center for Cancer Research, National Cancer Institute,
National Institute of Health, Bethesda, Maryland
Drug resistance and disease progression are common in multiple myeloma (MM) patients, underscoring the need for new therapeutic combinations. […] We hypothesized that effective combinations would reduce MYC expression and enhance p16 activity. […] These preclinical data identify potentially useful drug combinations for evaluation in drug-resistant MM and reveal potential mechanisms of combined drug sensitivity.
Described herein is the primary MIPE qHTS used to cherrypick compounds. Validated compounds were then further tested for potential synergistic activiy.
[1] Peat TJ, Gaikwad SM, Dubois W, Gyabaah-Kessie N, Zhang S, Gorjifard S, Phyo Z, Andres M, Hughitt VK, Simpson RM, Miller MA, Girvin AT, Taylor A, Williams D, D'Antonio N, Zhang Y, Rajagopalan A, Flietner E, Wilson K, Zhang X, Shinn P, Klumpp-Thomas C, McKnight C, Itkin Z, Chen L, Kazandijian D, Zhang J, Michalowski AM, Simmons JK, Keats J, Thomas CJ, Mock BA. Drug combinations identified by high-throughput screening promote cell cycle transition and upregulate Smad pathways in myeloma. Cancer Lett. 2023 Aug 1;568:216284. doi: 10.1016/j.canlet.2023.216284. Epub 2023 Jun 24. PMID: 37356470; PMCID: PMC10408729.
SEQUENCE No. (e.g., 1, 2, 3, etc.); […] (e.g., Cells, Incubation, Reagent, etc.); VALUE and DESCRIPTION.
1; Cells; 5 uL; white, solid bottom 1536-well Greiner assay plate.
2; Compounds; 23 nL; Kalypsis pin tool (Wako USA) equipped with a 1536-well pin head to transfer to the assay plates.
3; Incubation; 48 hours; 37C incubation.
4; Reagent;5uL; CellTiter Glo (Promega).
5; Detector; 425V; Luminescence; Viewlux PerkinElmer.
NOTES (numbers refer to Sequence numbers above)
1. The cell-based screening methods employed in this study were like those previously published. Briefly, the corresponding myeloma cell lines were screened in 1,536-well plates with 500 cells, 5-uL per well for inhibition of cell viability (assessed by measuring ATP levels with CellTiterGlo).
2. NCATS MIPE 4.0 library of approved and investigational drugs were added using the Kalypsis pin tool. Wells treated with DMSO only for 100% viability and media only for 0% viability were used as controls.
3. The assay plates were covered and incubated for 48 hours in a 37C, 5% CO2 incubator with controlled humidity.
4. After 48 hours, CellTilter-GloTM luminescent substrate mix (Promega) reagent was added to the assay plate and plates we incubated for 5 min at room temperature.
5. Signal was measured as median relative luminescence units on a ViewLux (PerkinElmer) multiplate reader.
[1] Heske CM, Davis MI, Baumgart JT, Wilson K, Gormally MV, Chen L, Zhang X, Ceribelli M, Duveau DY, Guha R, Ferrer M, Arnaldez FI, Ji J, Tran HL, Zhang Y, Mendoza A, Helman LJ, Thomas CJ. Matrix Screen Identifies Synergistic Combination of PARP Inhibitors and Nicotinamide Phosphoribosyltransferase (NAMPT) Inhibitors in Ewing Sarcoma. Clin Cancer Res. 2017 Dec 1;23(23):7301-7311. doi: 10.1158/1078-0432.CCR-17-1121. Epub 2017 Sep 12. PMID: 28899971; PMCID: PMC6636827.
Potency means the concentration at half of the fitted maximal effect.

Compound | Potency | viability (% of control)
NC(=O)Nc1sc(-c2ccc(F)cc2)cc1C(N)=O | 4.69 µM (active) | 
COC[C@H](NC(=O)c1cnc(C)s1)C(=O)N[C@@H](COC)C(=O)N[C@@H](Cc1ccccc1)C(=O)[C@@]1(C)CO1 | 0.0187 µM (active) | 
COc1ccc(CCC(=O)c2c(O)cc(O[C@@H]3O[C@H](CO)[C@@H](O)[C@H](O)[C@@H]3O[C@@H]3O[C@@H](C)[C@H](O)[C@@H](O)[C@@H]3O)cc2O)cc1O |  | 103% (inactive)
NC(=O)c1ncn([C@@H]2O[C@H](CO)[C@@H](O)[C@@H]2O)c1O |  | 108% (inactive)
COc1ccc(S(=O)(=O)Nc2cc(-c3c(O)ccc4ccccc34)c(O)c3ccccc23)cc1 | 3.32 µM (active) | 
C[N+]1(C)[C@@H]2C[C@@H](OC(=O)C(O)(c3cccs3)c3cccs3)C[C@H]1[C@@H]1O[C@@H]12 |  | 95.5% (inactive)
CCC(C=C[C@@H]1OC(=O)C=C[C@H]1C)=C[C@H](C)CC=CC(C)=C[C@@H](C)C(=O)[C@@H](C)[C@H](O)[C@@H](C)CC(C)=CC(=O)O | 0.0139 µM (active) | 
Cc1cc(C(=O)NOCCO)c(Nc2ccc(I)cc2F)n(C)c1=O |  | 95.2% (inactive)
COC(=O)C=CC(=O)OC |  | 112% (inactive)
Cc1c2oc3c(C)ccc(C(=O)NC4C(=O)NC(C(C)C)C(=O)N5CCCC5C(=O)N(C)CC(=O)N(C)C(C(C)C)C(=O)OC4C)c3nc-2c(C(=O)NC2C(=O)NC(C(C)C)C(=O)N3CCCC3C(=O)N(C)CC(=O)N(C)C(C(C)C)C(=O)OC2C)c(N)c1=O (stereo not given) (I: TVP[Sar][NMeV] / II: TVP[Sar][NMeV]; ester I:1-I:C, II:1-II:C; linker I:N-II:N via Actinocin(9to1); configuration not given here) |  | 1.38% (inactive)
O=c1ccn([C@@H]2O[C@H](CO)[C@H](O)[C@@H]2F)c(=O)[nH]1 |  | 116% (inactive)
CNC(=O)c1ccc(Nc2cc(Nc3ccccc3S(=O)(=O)C(C)C)c3cc[nH]c3n2)nc1 | 2.64 µM (active) | 
Cc1cnc(Nc2ccc(CN3CCOCC3)cc2)nc1Nc1cccc(S(=O)(=O)NC(C)(C)C)c1 | 1.18 µM (active) | 
CC(C=CC1=C(C)CCCC1(C)C)=CC=CC(C)=CC(=O)Nc1ccc(O)cc1 | 19.1 µM (active) | 
O=C(C=Cc1ccc(CN(CCO)CCc2c[nH]c3ccccc23)cc1)NO | 0.0526 µM (active) | 
C=C1CCC2[C@](C)(CO)C(O)CC[C@]2(C)C1CC=C1C(=O)OCC1O (stereo not given in full) |  | 105% [at 92.2 µM] (inactive)
O=C1NC(O)CCN1[C@@H]1O[C@H](CO)[C@H](O)[C@H]1O (stereo not given in full) |  | 114% (inactive)
CCc1cnn2c(NCc3ccc[n+]([O-])c3)cc(N3CCCC[C@@H]3CCO)nc12 | 0.0209 µM (active) | 
O=C(NC1CC1)c1cccc(-c2ccc3c(NC(=O)C4CC4)n[nH]c3c2)c1 | 7.43 µM (active) | 
CCC[C@@H](C=O)NC(=O)[C@H](CC(C)C)NC(=O)[C@H](CC(C)C)NC(=O)OCc1ccccc1 (Cbz-Leu-Leu-[Nva]-aldehyde) | 0.148 µM (active) | 

Compound | Potency | viability (% of control)
c1ccc(CNc2nc(NCc3ccccc3)c3ccccc3n2)cc1 | 11.8 µM (active) | 
Nc1ccc(C(=O)Nc2cccc(-c3nc(N4CCOCC4)c4oc5ncccc5c4n3)c2)cn1 | 6.62 µM (active) | 
O=C(O)C[C@H](O)C[C@H](O)C=Cc1c(C2CC2)nc2ccccc2c1-c1ccc(F)cc1 | 7.43 µM (active) | 
CC(C)NC[C@@H](C(=O)N1CCN(c2ncnc3c2[C@H](C)C[C@H]3O)CC1)c1ccc(Cl)cc1 | 4.69 µM (active) | 
COc1cc(C)c(Sc2cnc(NC(=O)c3ccc(CNC(C)C(C)(C)C)cc3)s2)cc1C(=O)N1CCN(C(C)=O)CC1 (stereo not given) | 5.9 µM (active) | 
N#CC(=C(O)c1ccc(Cl)cc1Cl)c1nc2cc(Cl)ccc2c(=O)[nH]1 |  | 99.7% (inactive)
CCNC(=O)c1cc2c(-c3cc(OCCN4CCCC4)c(Cl)cc3Cl)nc(N)nc2s1 | 0.59 µM (active) | 
O=C1NC(=O)[C@@H](c2cn3c4c(cccc24)CCC3)[C@H]1c1c[nH]c2ccccc12 | 0.118 µM (active) | 
CC(=O)O[C@H]1C[C@@H]2CC[C@H]3[C@H]4C[C@H]([N+]5(C)CCCCC5)[C@@H](OC(C)=O)[C@@]4(C)CC[C@@H]3[C@@]2(C)C[C@H]1N1CCCCC1 |  | 113% (inactive)
CC(=O)C1=C(O)C=C2Oc3c(C(C)=O)c(O)c(C)c(O)c3C2(C)C1=O (stereo not given) |  | 92.8% (inactive)
CCc1ccc(C(=O)Nc2cc(CN3CCN(C)CC3)cc(C(F)(F)F)c2)cc1C#Cc1cnc2ccnn2c1 | 4.69 µM (active) | 
CC(C)(C)[N+]([O-])=Cc1ccc(S(=O)(=O)O)cc1S(=O)(=O)O |  | 126% (inactive)
NC(=NCCCCCCN=C(N)N=C(N)Nc1ccc(Cl)cc1)N=C(N)Nc1ccc(Cl)cc1 | 14.8 µM (active) | 
COc1cc(C[C@@H](CO)[C@H](CO)Cc2ccc(O)c(OC)c2)ccc1O |  | 111% (inactive)
CCNC(=O)Nc1ccc(-c2nc3c(c(N4CCOC[C@H]4C)n2)CCN(C2COC2)C3)cc1 | 0.296 µM (active) | 
Cc1ccc2nc(NCCN)c3ncc(C)n3c2c1 | 3.72 µM (active) | 
CN(C)CC(=O)N1CCC(c2ccc(NC(=O)c3ncc(C#N)[nH]3)c(C3=CCCCC3)c2)CC1 | 18.7 µM (active) | 
C=CCNC1=C2C[C@@H](C)C[C@H](OC)[C@@H](O)[C@@H](C)C=C(C)[C@H](OC(N)=O)[C@@H](OC)C=CC=C(C)C(=O)NC(=CC1=O)C2=O | 0.059 µM (active) | 
CCN(CC)Cc1ccc2cc(COC(=O)Nc3ccc(C(=O)NO)cc3)ccc2c1 | 0.526 µM (active) | 
Cn1cc(C[C@@H](N)C(=O)O)c2ccccc21 |  | 104% [at 23.2 µM] (inactive)

— PubChem BioAssay (NCATS)
